From the supplement of paper PMC10849652
About 8,800 targets were measured; listed, in parts, are those with a hit and a random draw of the rest. About 0.5% of all pairs of compound and target were hits.

The targets below were run with COc1cc(Nc2ncc3c(n2)-c2ccc(Cl)cc2C(c2c(F)cccc2OC)=NC3)ccc1C(=O)O [alisertib] (assay: log2 fold change, soluble protein after heating vs DMSO (PISA); higher = thermal stabilisation; K562 lysate, 10 uM; active = over 0.2 and 3.5 SD of the protein, either way, in both replicates (recomputed)).
How it was run: (§1)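 K562 pellets were dounce-homogenised in PBS pH 7.4 with 1 mM MgCl2, and the crude extract at 1 mg/mL protein was treated with 10 μM compound for 30 min. Aliquots were heated for 3 min across 48°C-58°C, pooled, and brought to 0.5% NP-40 at 4°C; soluble protein was the supernatant after 21,000xg for 90 min. Soluble protein was quantified by TMTpro 16plex LC-MS/MS with channel sums equalised, and reported as log2 fold change in thermal stability against DMSO controls, with values from duplicates.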

Chain of UniProt P55210 (P55210 whole entry, looked up): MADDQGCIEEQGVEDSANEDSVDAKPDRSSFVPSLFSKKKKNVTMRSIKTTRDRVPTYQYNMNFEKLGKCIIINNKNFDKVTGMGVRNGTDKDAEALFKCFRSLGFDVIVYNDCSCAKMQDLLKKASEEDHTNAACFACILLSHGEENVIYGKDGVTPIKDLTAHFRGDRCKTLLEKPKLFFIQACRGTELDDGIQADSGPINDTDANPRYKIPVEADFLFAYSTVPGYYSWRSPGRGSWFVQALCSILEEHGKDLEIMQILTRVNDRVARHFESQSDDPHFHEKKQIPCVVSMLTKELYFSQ
Chain of UniProt Q9BUK0 (Q9BUK0 whole entry, looked up): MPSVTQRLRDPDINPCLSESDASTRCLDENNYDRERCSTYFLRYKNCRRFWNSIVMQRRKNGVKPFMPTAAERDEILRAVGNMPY
Chain of UniProt Q15059 (Q15059 whole entry, looked up): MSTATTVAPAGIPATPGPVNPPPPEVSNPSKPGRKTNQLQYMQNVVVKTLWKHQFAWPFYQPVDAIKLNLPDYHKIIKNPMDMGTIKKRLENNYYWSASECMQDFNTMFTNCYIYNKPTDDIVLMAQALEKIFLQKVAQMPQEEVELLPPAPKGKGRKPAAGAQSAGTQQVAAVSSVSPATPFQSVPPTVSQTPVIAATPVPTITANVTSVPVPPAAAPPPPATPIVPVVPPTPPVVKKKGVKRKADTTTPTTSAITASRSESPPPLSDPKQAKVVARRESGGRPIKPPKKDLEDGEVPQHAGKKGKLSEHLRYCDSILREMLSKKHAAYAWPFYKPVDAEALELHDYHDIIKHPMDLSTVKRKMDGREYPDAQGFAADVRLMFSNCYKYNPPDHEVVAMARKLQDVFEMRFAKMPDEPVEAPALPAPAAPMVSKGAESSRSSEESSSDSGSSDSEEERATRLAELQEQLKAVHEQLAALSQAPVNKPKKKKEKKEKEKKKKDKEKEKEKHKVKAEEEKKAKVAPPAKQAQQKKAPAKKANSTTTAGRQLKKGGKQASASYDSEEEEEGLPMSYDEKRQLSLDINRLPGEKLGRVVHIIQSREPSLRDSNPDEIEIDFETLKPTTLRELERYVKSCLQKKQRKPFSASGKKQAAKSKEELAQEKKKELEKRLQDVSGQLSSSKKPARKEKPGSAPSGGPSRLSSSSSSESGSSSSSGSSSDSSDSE
Chain of UniProt Q9UQ88 (Q9UQ88 whole entry, looked up): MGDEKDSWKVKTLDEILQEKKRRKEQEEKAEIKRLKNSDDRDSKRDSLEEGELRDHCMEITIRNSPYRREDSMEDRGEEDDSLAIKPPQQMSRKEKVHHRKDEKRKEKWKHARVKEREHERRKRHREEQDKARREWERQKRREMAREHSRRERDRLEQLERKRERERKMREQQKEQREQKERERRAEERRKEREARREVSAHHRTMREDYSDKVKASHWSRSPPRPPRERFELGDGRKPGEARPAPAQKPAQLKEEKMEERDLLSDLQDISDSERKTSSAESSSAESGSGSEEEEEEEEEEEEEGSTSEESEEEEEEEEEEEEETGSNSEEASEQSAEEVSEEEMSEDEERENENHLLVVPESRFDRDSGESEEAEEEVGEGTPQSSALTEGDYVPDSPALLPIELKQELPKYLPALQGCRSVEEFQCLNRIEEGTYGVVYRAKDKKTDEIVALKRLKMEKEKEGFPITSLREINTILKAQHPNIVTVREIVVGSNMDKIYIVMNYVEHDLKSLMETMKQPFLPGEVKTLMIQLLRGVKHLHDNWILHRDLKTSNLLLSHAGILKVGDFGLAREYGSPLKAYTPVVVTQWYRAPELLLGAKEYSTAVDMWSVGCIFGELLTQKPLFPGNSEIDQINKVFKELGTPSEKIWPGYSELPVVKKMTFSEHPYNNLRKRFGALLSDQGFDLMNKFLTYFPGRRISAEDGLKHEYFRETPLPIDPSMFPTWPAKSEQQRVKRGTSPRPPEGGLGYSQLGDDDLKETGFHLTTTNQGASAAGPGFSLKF
Chain of UniProt Q9P281 (Q9P281 whole entry, looked up): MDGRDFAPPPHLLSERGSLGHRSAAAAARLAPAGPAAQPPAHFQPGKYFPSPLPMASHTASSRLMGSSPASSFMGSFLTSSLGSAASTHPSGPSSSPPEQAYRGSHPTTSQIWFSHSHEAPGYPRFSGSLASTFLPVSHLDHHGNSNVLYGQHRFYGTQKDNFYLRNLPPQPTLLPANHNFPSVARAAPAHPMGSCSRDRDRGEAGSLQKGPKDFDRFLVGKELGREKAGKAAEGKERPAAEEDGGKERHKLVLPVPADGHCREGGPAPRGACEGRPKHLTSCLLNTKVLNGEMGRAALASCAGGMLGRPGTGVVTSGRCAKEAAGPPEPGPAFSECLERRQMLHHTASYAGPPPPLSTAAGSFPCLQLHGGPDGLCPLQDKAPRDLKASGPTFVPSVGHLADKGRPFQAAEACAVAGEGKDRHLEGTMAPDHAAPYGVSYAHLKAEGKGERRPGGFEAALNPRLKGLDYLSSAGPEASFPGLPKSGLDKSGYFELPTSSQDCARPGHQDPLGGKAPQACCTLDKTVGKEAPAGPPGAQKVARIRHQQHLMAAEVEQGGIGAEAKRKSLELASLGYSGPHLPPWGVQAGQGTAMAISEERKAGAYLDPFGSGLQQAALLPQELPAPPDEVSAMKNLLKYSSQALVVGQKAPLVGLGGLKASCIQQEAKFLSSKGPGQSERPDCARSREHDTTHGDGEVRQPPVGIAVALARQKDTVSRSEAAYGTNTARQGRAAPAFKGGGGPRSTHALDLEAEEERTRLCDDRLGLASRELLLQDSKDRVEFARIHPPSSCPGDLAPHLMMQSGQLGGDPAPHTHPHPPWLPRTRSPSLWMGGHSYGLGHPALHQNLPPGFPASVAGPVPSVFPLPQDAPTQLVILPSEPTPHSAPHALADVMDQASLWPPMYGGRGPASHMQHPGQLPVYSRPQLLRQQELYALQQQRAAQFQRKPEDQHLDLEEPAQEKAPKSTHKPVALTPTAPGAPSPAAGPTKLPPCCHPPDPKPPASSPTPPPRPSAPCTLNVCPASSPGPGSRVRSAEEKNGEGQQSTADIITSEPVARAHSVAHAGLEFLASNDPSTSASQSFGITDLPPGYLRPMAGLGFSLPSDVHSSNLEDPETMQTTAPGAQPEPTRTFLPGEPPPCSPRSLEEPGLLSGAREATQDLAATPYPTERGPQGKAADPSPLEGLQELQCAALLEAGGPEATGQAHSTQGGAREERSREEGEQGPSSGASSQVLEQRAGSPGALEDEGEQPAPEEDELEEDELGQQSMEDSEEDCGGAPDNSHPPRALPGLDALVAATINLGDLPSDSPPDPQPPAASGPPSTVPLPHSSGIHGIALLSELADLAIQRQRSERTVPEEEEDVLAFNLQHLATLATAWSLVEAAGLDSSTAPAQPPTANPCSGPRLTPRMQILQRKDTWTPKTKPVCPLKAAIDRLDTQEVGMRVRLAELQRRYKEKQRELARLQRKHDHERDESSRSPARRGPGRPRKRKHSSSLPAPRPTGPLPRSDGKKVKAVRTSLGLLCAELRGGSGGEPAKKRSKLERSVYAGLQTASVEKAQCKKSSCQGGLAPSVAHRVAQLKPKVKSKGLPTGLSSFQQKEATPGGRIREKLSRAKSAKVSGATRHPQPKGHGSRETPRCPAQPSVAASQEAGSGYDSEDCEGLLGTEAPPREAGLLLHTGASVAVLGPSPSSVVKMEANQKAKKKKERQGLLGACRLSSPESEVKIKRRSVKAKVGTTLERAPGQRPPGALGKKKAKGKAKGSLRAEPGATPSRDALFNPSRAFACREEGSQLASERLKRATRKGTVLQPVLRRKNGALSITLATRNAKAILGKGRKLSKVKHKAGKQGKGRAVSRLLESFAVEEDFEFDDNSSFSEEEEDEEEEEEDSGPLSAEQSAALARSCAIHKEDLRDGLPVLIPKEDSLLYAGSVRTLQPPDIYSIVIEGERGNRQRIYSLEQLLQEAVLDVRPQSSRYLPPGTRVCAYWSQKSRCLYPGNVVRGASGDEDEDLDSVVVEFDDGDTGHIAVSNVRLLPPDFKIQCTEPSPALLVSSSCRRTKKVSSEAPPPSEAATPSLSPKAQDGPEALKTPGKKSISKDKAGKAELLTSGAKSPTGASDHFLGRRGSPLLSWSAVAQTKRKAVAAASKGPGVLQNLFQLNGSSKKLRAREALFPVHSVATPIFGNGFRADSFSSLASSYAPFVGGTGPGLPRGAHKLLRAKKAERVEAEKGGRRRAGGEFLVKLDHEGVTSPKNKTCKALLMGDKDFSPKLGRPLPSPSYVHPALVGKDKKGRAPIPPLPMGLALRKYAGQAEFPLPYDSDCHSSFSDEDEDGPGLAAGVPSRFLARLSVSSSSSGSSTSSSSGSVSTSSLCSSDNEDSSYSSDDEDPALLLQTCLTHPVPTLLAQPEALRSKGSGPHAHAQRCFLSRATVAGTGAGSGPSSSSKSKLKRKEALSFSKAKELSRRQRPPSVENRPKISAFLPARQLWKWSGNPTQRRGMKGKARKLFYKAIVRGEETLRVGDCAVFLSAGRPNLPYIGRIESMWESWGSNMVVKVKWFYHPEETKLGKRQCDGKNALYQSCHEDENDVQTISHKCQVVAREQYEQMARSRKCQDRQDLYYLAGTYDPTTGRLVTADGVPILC
Chain of UniProt P30304 (P30304 whole entry, looked up): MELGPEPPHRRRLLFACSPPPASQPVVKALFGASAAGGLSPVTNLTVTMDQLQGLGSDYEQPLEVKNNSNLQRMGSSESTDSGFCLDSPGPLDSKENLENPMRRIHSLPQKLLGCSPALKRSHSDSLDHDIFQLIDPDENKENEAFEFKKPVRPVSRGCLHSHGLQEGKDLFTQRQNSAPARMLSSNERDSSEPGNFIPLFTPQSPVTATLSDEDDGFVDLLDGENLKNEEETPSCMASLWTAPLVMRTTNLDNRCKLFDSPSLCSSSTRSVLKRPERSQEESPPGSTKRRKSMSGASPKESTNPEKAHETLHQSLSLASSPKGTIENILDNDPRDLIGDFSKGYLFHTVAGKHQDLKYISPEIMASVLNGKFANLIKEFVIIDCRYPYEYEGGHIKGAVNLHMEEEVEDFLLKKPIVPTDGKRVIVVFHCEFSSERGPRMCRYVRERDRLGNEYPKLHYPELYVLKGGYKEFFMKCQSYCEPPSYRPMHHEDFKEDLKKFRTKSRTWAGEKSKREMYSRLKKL

log2 fold change, inactive:
C3AR1 (UniProt Q16581) 0.358
CCND3 (UniProt P30281) 0.073
CANX (UniProt D6RHJ3) 0.068
CASP7 isoform 3 (UniProt P55210) -0.058
CDK11A (UniProt Q9UQ88) -0.023
CDCA8 (UniProt Q53HL2) 0.034
CAMK2B (UniProt Q13554) 0.001
CDC14A isoform 2 (UniProt Q9UNH5) 0.075
CEP57L1 (UniProt Q8IYX8) -0.003
BAHCC1 (UniProt Q9P281) 0.085
CENPV (UniProt Q7Z7K6) -0.205
CARHSP1 (UniProt H3BNU9) -0.107
CEP41 (UniProt Q9BYV8) 0.029
CDK16 isoform 2 (UniProt Q00536) -0.014
CEP295 isoform 3 (UniProt Q9C0D2) 0.018
CAPNS1 (UniProt U3KPR7) -0.069
CHCHD7 isoform 4 (UniProt Q9BUK0) 0.177
BRD3 (UniProt Q15059) -0.003
CDC25A (UniProt P30304) 0.005
CHD4, A0A2R8Y521 0.133
BMT2 (UniProt Q1RMZ1) 0.025

Each target was assayed with COc1cc2nc(-c3cc(F)ccc3O)nc(N[C@@H]3CNC[C@H]3C(C)(C)O)c2cc1OC in the same assay as above.
How it was run: as §1

log2 fold change, inactive:
CDKL5 (UniProt O76039) 0.058
CANX (UniProt D6RHJ3) 0.07
CASP7 isoform 3 (UniProt P55210) 0.079
CDK11A (UniProt Q9UQ88) -0.037
CAMK2B (UniProt Q13554) -0.005
CCAR2 (UniProt G3V119) -0.032
CDC14A isoform 2 (UniProt Q9UNH5) 0.019
BAHCC1 (UniProt Q9P281) 0.076
C6orf120 (UniProt Q7Z4R8) -0.026
CARHSP1 (UniProt H3BNU9) -0.003
CEP41 (UniProt Q9BYV8) -0.059
CDK16 isoform 2 (UniProt Q00536) 0.008
CEP295 isoform 3 (UniProt Q9C0D2) -0.016
CAPNS1 (UniProt U3KPR7) 0.024
ATE1 (UniProt O95260) 0.044
CHCHD7 isoform 4 (UniProt Q9BUK0) 0.027
BRD3 (UniProt Q15059) -0.015
CAPNS1 (UniProt K7ES78) -0.083
CDC25A (UniProt P30304) 0.019
BICRA (UniProt Q9NZM4) 0.132
C16orf70 (UniProt Q9BSU1) 0.076
CHD4, A0A2R8Y521 -0.454
